# Rows were chosen to be rich in hits. Some 2.4% of all compounds tested hit in one or more screens of this group.
# Cruzain Triton – cruzain (T. cruzi) inhibition with detergent. purified cruzain, Z-FR-AMC fluorescence, 0.01% Triton. actives 0.43% (n = 200,000). Potency, µM, without a hit: max response, negative = inhibition, hits mostly inhibitors;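 further: plate controls were neutral wells for no effect and buffer without enzyme for full effect; nearly all actives have a fitted effect of over 40% in size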
# Target sequence (P25779 123-467 limits assumed): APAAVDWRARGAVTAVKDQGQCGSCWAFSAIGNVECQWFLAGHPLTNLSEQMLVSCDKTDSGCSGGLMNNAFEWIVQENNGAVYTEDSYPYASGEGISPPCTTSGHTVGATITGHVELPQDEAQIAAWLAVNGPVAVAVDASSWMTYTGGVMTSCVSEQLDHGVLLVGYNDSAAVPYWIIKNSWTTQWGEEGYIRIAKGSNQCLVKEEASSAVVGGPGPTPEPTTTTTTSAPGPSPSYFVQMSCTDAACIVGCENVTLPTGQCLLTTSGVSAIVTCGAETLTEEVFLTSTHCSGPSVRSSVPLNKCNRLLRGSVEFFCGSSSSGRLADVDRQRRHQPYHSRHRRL
#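 Cysteine protease activity tested under reducing, mildly acidic conditions (100 mM sodium acetate pH 5.5, 5 mM DTT) plus 0.01% Triton X-100. Cruzain 1.5 nM; substrate Z-FR-AMC 2 uM; 15 min compound preincubation at room temperature.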
# Cruzain inh noDet – inhibitors of Trypanosoma cruzi cruzain without detergent; P25779; purified cruzain, Z-FR-AMC fluorescence, no detergent; Potency, µM, for the others: max response, negative = inhibition, hits mostly inhibitors; actives 2.3% (n = 200,000);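 further: plate controls were enzyme without inhibitor for no effect and buffer without enzyme for full effect; nearly all actives have a fitted effect of over 40% in size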
#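 Purified cruzain at 1.5 nM, pre-incubated 15 min with compound at room temperature in 100 mM sodium acetate pH 5.5, 5 mM DTT, 0.00005% Triton X-100. Reaction started with 2 uM Z-FR-AMC; AMC fluorescence increase over 60 s gives rate.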
# * hit, by the source's call; ? = inconclusive. The call rests on the fitted dose curve; in most records, active means well fitted curve in the direction sought with a large enough effect; inconclusive means small, poorly fitted or top-dose-only effect, or another doubt; inactive means no such curve, though single readings can be large; an effect the other way counts as inactive or inconclusive. Potency means the concentration at half of the fitted maximal effect.
SMILES,Cruzain Triton,Cruzain inh noDet
O=C(Nc1cccc(F)c1)C1CCN(S(=O)(=O)c2cccc3nsnc23)CC1,-7%,-8%
O=C(Nc1ccc(Cl)c(Cl)c1)c1cc(S(=O)(=O)N2CCN(c3cccc(Cl)c3)CC2)ccc1F,1%,3.2µM*
CCOC(=O)c1c(C)[nH]c(C)c1S(=O)(=O)N1CCN(c2ccc(Cl)cc2)CC1,-8%,17%
CCOc1ccc(-n2c(=O)c3c(C)c(C)sc3n(CC(=O)C(C)(C)C)c2=O)cc1,6%,-3%
COC(=O)c1c(SC)nc2ccccc2c1OCc1ccc(C)cc1,-4%,-14%
Cc1cccc(OCCn2c(CCCO)nc3ccccc32)c1,2%,3%
CCOC(=O)c1ccc(NC(=O)CCCc2nc(-c3cc(OC)c(OC)c(OC)c3)no2)cc1,-6%,?
Cc1ccc(C)c(N2CCN(C(c3ccccc3)c3nnc(-c4ccccc4F)o3)CC2)c1 (stereo not drawn),-4%,-22%
Cc1ccc(NC(=O)CN2CCN(C3CCCCC3)C(=O)C2=O)cc1C,1%,-7%
Cc1ccc(-c2nnc(Nc3cccc(Cl)c3)c3ccccc23)cc1S(=O)(=O)N1CCOCC1,-3%,3%
COc1ccc(C2C(C#N)=C(N)N3C(=C2C#N)Sc2ccccc23)cc1 (stereo not drawn),-7%,6.3µM*
O=C(NC(=S)Nc1nc(-c2ccc(Br)cc2)cs1)c1cccnc1,4%,4µM*
Cc1ccc2[nH]c(CSc3nnc(C)s3)cc(=O)c2c1,1%,-15%
CCOC(=O)C1(C)C=C(Nc2ccc(O)cc2)C(=O)N1c1ccc(O)cc1 (stereo not drawn),-7%,-9%
Cc1ccc(-c2nnn(CC(=O)N(c3cccc(O)c3)C(C(=O)NC(C)(C)C)c3cccs3)n2)o1 (stereo not drawn),-7%,6%
O=c1cc(CN2CCN(c3ccccc3)CC2)c2c(ccc3ccccc32)o1,3%,?
O=C(C1=NN(c2ccccc2)C2C(=O)N(c3ccc(Cl)cc3)C(=O)C12)c1ccccc1 (stereo not drawn),-2%,10µM*
CC(NC(=O)OCc1ccccc1)C(=O)Oc1cc2oc(=O)cc(-c3ccccc3)c2cc1Cl (stereo not drawn),22µM*,?
COc1cccc(NC(=O)/C(C#N)=C/c2c(C)n(Cc3ccccc3)c3ccccc23)c1,-3%,7.9µM*
O=C(CSc1nc2ccccc2nc1Cc1ccccc1)Nc1ccc2c(c1)OCO2,4%,-17%
CCCCCCNc1nc(NCc2ccco2)nc(OCC)n1,-5%,-1%
Cc1ccc2[nH]c3c(NCc4ccco4)ncnc3c2c1,-27%,-23%
N#CCCn1c(=O)c(-c2cccs2)nc2cnc(N3CCNCC3)nc21,-9%,-3%
COc1cc(N=c2ssnc2Cl)cc(OC)c1,-12%,16µM*
CCn1cc(/C=C(\NC(=O)c2ccc(C)cc2)C(=O)NCCCn2ccnc2)c2ccccc21,-7%,15%
SMILES,Cruzain Triton,Cruzain inh noDet
O=C(Nc1cc(-c2ccc(F)c(F)c2)no1)c1ccccc1F,-3%,25µM*
Cc1ccc(NC(=O)CN2C(=O)CCc3cc(S(=O)(=O)N4CCOCC4)ccc32)c(C)c1,0%,-1%
CC(C)c1c(C#N)c(N)nc(SCC(=O)c2cc3ccccc3oc2=O)c1C#N,1%,-37%
COC(=O)[C@H](Cc1ccccc1)NC(=O)O[C@@H]1C(=O)c2ccc(OC)cc2O[C@H]1c1cccc(C(F)(F)F)c1,-1%,17%
COc1ccc(S(=O)(=O)n2nc(OC(=O)c3ccccc3)cc2N)cc1,-15%,-16%
Cc1ccc2c(c1)C(=O)CCN2,-1%,2%
CN(C)c1ccc(N=O)cc1,25µM*,32µM*
COc1ccc(CNC(=O)c2ccc(N3CCCC3)c(NC(=O)NCc3ccc(F)cc3)c2)cc1,-5%,3%
CNC(=S)N/N=C/c1cn(Cc2ccc(F)cc2)c2ccccc12,-13%,?
CSCC[C@H](NC(=O)OC(C)(C)C)c1nnc(SCc2ccccc2)o1,-3%,-5%
Cc1ccc2nc3c(cc(C(=O)NC4CCCC4)c(=N)n3C(C)C)c(=O)n2c1,-14%,17%
COc1ccc(-c2cc(C(=O)N/N=C/c3sccc3C)c3ccccc3n2)c(OC)c1,-11%,?
CC(C)c1ccc2oc(-c3cc(NC(=O)c4cccnc4)ccc3Cl)nc2c1,-10%,?
O=C(CCS(=O)(=O)c1cc(Br)cc2c1N(C(=O)C1CC1)CC2)NCc1ccccc1Cl,0%,-2%
COc1ccc(N(CC(=O)N/N=C/c2ccc(-c3ccc([N+](=O)[O-])cc3)o2)S(=O)(=O)c2ccc(C)cc2)cc1Cl,4%,6.3µM*
Cc1cc(Br)c(Cl)cc1NC(=O)CN1C(=O)C2C3CC(c4ccccc4)C(C3)C2C1=O (stereo not drawn),-6%,13µM*
O=C(Nc1nc(-c2ccncc2)cs1)c1ccco1,-12%,16µM*
Nc1ncn([C@H]2O[C@@H](CO)[C@@H](O)[C@@H]2O)c(=O)n1,2%,-7%
O=C(CSc1nnc2c(n1)[nH]c1ccc(F)cc12)OCc1ccccc1,3%,13µM*
O=C(NCCCc1nc2ccccc2n1Cc1ccc(Cl)cc1)c1ccco1,-10%,11%
CCOC(=O)c1c(C)oc2nc(C)nc(NCc3ccc(OC)cc3OC)c12,-3%,-11%
COc1ccc(-c2nnc(-c3ccc(N)cc3)o2)cc1,-5%,-17%
COC[C@H]1OC=C[C@@H](OC)[C@@H]1OC,-2%,7%
Cc1c(C(=O)NCC2COc3ccccc3O2)oc2ccc(S(=O)(=O)N3CCOCC3)cc12 (stereo not drawn),-3%,10%
O=C(Nc1ccc(NC(=O)c2cc3ccccc3o2)cc1)c1ccccc1,-1%,3.2µM*
SMILES,Cruzain Triton,Cruzain inh noDet
COc1ccc(Cl)cc1NC(=O)c1cc(-c2ccccc2O)n[nH]1,-2%,10µM*
Cc1cc(=O)c2c(O)c3c(O)cc(O)c4c5c(O)cc(O)c6c(O)c7c(=O)cc(C)c8c1c2c(c34)c(c65)c78,-24%,?
Cc1noc(C)c1C(=O)N1CCC2(CCN(Cc3ccncc3)CC2)CC1,6%,-2%
CN(C)Cc1ccccc1-c1nc(N(C)C)c2ccccc2n1,-2%,3%
O=C(c1cnc(N2CCOCC2)c2ccccc12)N1CCN(c2ccccc2F)CC1,-6%,15%
COc1ccc2c(-c3cc4ccc(OCc5ccc(F)cc5)cc4oc3=O)cc(=O)oc2c1,-7%,10µM*
COc1cccc(-c2nccc(NCc3ccc(OC)cc3OC)n2)c1,-7%,6%
Cc1cc(C)c(S(=O)(=O)N2CCN(c3ccc([N+](=O)[O-])c(NCC4CCCO4)c3)CC2)c(C)c1 (stereo not drawn),-8%,?
CC(C)OCCCn1c(SCC(=O)Nc2ccc(F)cc2)nc2c(sc3ccccc32)c1=O,3%,2%
Cc1cc(C)c(S(=O)(=O)Nc2ccc3c4c(cccc24)CC3)c(C)c1,-3%,20µM*
COC(=O)CN(C#N)c1nc(SC)nc(N(C)C)n1,16µM*,13µM*
O=C(NNc1nc2ccc(Cl)cc2s1)c1cc(-c2cccs2)nc2ccccc12,2%,7.9µM*
COc1ccc(/C=N/OC/C(O)=C(\C#N)c2nc3ccccc3[nH]2)cc1,2%,-29%
Cc1cc(NC(=O)c2ccc3c(c2)C(=O)N(C)C3=O)no1,2%,10%
Cc1ccc(C(=O)NCC(=O)NCC(=O)OCc2ccc(Cl)cc2)cc1,-3%,1%
CC1Cc2ccccc2N1c1ncnc2c1nnn2Cc1ccccc1Cl (stereo not drawn),-21%,25µM*
COc1cc(OC)cc(C(=O)Nc2cc3c(cc2N2CCOCC2)n(C)c(=O)n3C)c1,0%,11%

# Screens (PubChem BioAssay)
